Results reported in the supplement of paper PMC13380429.

Key:
[1] = system: Vero E6 infected with SARS-CoV-2; assay: morphology score (similarity to uninfected cells); higher = more like uninfected cells; conditions: 24 h
[2] = system: Vero E6 infected with SARS-CoV-2; assay: SARS-CoV-2 infection rate relative to infected DMSO; higher = more infection, active = 60 or less; conditions: 24 h

Row | Compound | morphology score [1] | SARS-CoV-2 infection rate [2]
1 | O=C1Cc2cc(CCN3CCN(c4nsc5ccccc45)CC3)c(Cl)cc2N1 [ziprasidone] (10 µM) | 0.328 | 100% (inactive)
2 | CC1(C)S[C@@H]2[C@H](NC(=O)[C@H](N)c3ccc(O)cc3)C(=O)N2[C@H]1C(=O)O [amoxicillin] (10 µM) | -0.146 | 102% (inactive)
3 | CN(c1nccc(=O)[nH]1)C1CCN(c2nc3ccccc3n2Cc2ccc(F)cc2)CC1 [mizolastine] (10 µM) | 0.211 | 106% (inactive)
4 | c1coc(CNc2ncnc3[nH]cnc23)c1 [kinetin] (10 µM) | 0.0735 | 104% (inactive)
5 | COC(=O)C(Cc1ccc(OCCn2c(=O)sc3cc(C(=O)c4ccccc4)ccc32)cc1)C(=O)OC (10 µM) | 0.318 | 88.5% (inactive)
6 | Cc1cccc(C)c1OCC(=O)N[C@@H](Cc1ccccc1)[C@@H](O)C[C@H](Cc1ccccc1)NC(=O)[C@H](C(C)C)N1CCCNC1=O [lopinavir] (10 µM) | 0.184 | 105% (inactive)
7 | CC[C@]12CCCN3CCc4c(n(c5ccccc45)[C@@](O)(C(=O)OC)C1)[C@@H]32 [vincamine] (10 µM) | 0.0512 | 99% (inactive)
8 | COC(=O)N[C@H](C(=O)N1CCC[C@H]1c1ncc(-c2ccc(-c3ccc(-c4cnc([C@@H]5CCCN5C(=O)[C@@H](NC(=O)OC)C(C)C)[nH]4)cc3)cc2)[nH]1)C(C)C [daclatasvir] (10 µM) | 0.0693 | 90.5% (inactive)
9 | CC1=C(/C=C/C(C)=C/C=C/C(C)=C/C=C/C=C(C)/C=C/C=C(C)/C=C/C2=C(C)CCCC2(C)C)C(C)(C)CCC1 [beta-carotene] (10 µM) | 0.0662 | 112% (inactive)
10 | N=C(Nc1ccccc1)Nc1ccccc1 [diphenylguanidine] (10 µM) | 0.216 | 98% (inactive)
11 | CC(C)[C@@]1(NC(=O)[C@@H]2C[C@@H]3c4cccc5[nH]cc(c45)C[C@H]3N(C)C2)O[C@@]2(O)[C@@H]3CCCN3C(=O)[C@H](Cc3ccccc3)N2C1=O [dihydroergocristine] (10 µM) | -0.123 | 117% (inactive)
12 | CN1CCCN=C1/C=C/c1cccs1 [pyrantel-pamoate] (10 µM) | 0.103 | 93.5% (inactive)
13 | O=C(O)c1ccc2nc(-c3cc(Cl)cc(Cl)c3)oc2c1 [tafamidis-meglumine] (10 µM) | 0.242 | 90.5% (inactive)
14 | c1ccc(C(NCCNC(c2ccccc2)c2ccccc2)c2ccccc2)cc1 (10 µM) | 0.14 | 101% (inactive)
15 | O=[N+]([O-])/N=C1\NCCN1Cc1ccc(Cl)nc1 [imidacloprid] (10 µM) | 0.114 | 98.5% (inactive)
16 | CNC(=O)c1ccccc1Sc1ccc2c(/C=C/c3ccccn3)n[nH]c2c1 [axitinib] (10 µM) | 0.563 | 80.5% (inactive)
17 | CS(=O)(=O)c1ccc(-c2cn3ccccc3n2)cc1 [zolimidine] (10 µM) | 0.211 | 85% (inactive)
18 | COC(=O)C[C@](O)(CCC(C)(C)O)C(=O)O[C@@H]1C(OC)=C[C@]23CCCN2CCc2cc4c(cc2[C@H]13)OCO4 [harringtonine] (10 µM) | 0.555 | 49% (active)
19 | CCN(C)C(=O)Oc1cccc([C@H](C)N(C)C)c1 [rivastigmine] (10 µM) | 0.136 | 101% (inactive)
20 | O=C(Nc1ccccc1-c1cn2c(CN3CCNCC3)csc2n1)c1cnc2ccccc2n1 (0.833333 µM) | 0.075 | 114% (inactive)
21 | CCCOCCn1c(=O)c(N2CCN(CCO)CC2)nc2cnc(-c3ccc(OC)nc3)cc21 (10 µM) | -0.0795 | 116% (inactive)
22 | Cc1[nH]c2ccc(O)cc2c1CCN [2-methyl-5-hydroxytryptamine] (10 µM) | 0.00237 | 108% (inactive)
23 | C[C@H](NC(=O)c1sccc1OCc1ccc(Cl)cc1)c1ccccc1 (10 µM) | 0.0842 | 94.5% (inactive)
24 | CNC(=O)c1ccc(-c2cnc3ncc(Cc4ccc5ncccc5c4)n3n2)cc1F (10 µM) | 0.0374 | 98% (inactive)
25 | COc1cc2c(cc1OC)C1CC(=O)C(CC(C)C)CN1CC2 (configuration not stated) [tetrabenazine] (10 µM) | 0.159 | 102% (inactive)
26 | CCOCCn1c(C2CCN(CCc3ccc(C(C)(C)C(=O)O)cc3)CC2)nc2ccccc21 [bilastine] (10 µM) | 0.144 | 107% (inactive)
